PubChem BioAssay AID2315 (National Center for Advancing Translational Sciences (NCATS), 2010)
Out of some 290,000 compounds screened, about 27,000 (9.3%) were called active. Many of the other results were omitted from the sample, so actives are more common in it than they were. Unmarked numbers belong to inactive results. Rule as the data show it: active = inhibition mostly above about 28% (no sharp cut-off); inactive = mostly below about 43%.

Assay: A qHTS for Small Molecule Inhibitors of Shiga Toxin; as to inhibition: 0% is about no effect
Details: Vero cells, Shiga toxin protein synthesis inhibition reporter; at 38.7 µM, stronger effect = higher value

SMILES | inhibition
CCCNC(=O)c1ccc(N2CCC3(CC2)CC(c2ccc(Cl)cc2)=NO3)c([N+](=O)[O-])c1 | 0.364%
O=C(c1ccc(Cn2cc([N+](=O)[O-])cn2)o1)N1CCCC1 | -5.81%
O=C(CC1C(=O)NCCN1CC(c1ccccc1)c1ccccc1)NCC1CCOCC1 (stereo unspecified) | 16.2%
Cc1ccc(-n2c(C)nnc2SCC(=O)NC2CC2)cc1 | -29.3%
Cn1c(CC(=O)Nc2ccccc2)nnc1SCC(=O)c1ccccc1 | 0.707%
COc1ccc2cc(-c3[nH]ncc3CNCCn3nc(C)cc3C)ccc2c1 | 67.7% (active)
Cc1cc(=O)[nH]c2nnnn12 | -3.63%
CCC(=O)N(CCc1ccccc1)Cc1cc2cc(C)ccc2[nH]c1=O | -0.364%
C=CCN1CCN(C(=O)CCCc2ccccc2)CC1 | 9.38%
O=C(CSC(=S)N1CCCCC1)c1c(F)cccc1F | 61.7% (active)
COc1cccc(OC)c1C(=O)Nc1ccc2c(c1)n(C)c(=O)n2C | -1.01%
CN(C(=O)CSc1nnnn1-c1ccccc1)C1CCCCC1 | 31.7%
Cc1ccnc(NC(=O)C(C)N2C(=O)c3ccccc3C2=O)c1 (stereo unspecified) | 16.9%
Oc1ccc(CN2CCN(c3ncccn3)CC2)cc1 | -3.72%
CCOC(=O)c1sc(NC(=O)CSc2nc(O)c(Cc3ccccc3)c(=O)[nH]2)nc1C | 107%
Cc1ccc(OCC(=O)Nc2nnc(-c3ccco3)s2)cc1 | 4.17%
Cc1cccc(C(=O)NNC(=O)c2cccc([N+](=O)[O-])c2)c1 | 3.18%
O=[N+]([O-])c1ccc2oc(-c3cccc(O)c3)nc2c1 | 47.7% (active)
Cc1ccc(N(CC(=O)Nc2cccc(N(C)S(C)(=O)=O)c2)S(C)(=O)=O)cc1 | -15.9%
O=C(NC(Cc1ccc(O)cc1)C(=O)O)/C(=C/c1ccccc1)NC(=O)c1ccccc1 (stereo unspecified) | 8.2%
C/C(=N\Nc1nc2ccccc2[nH]1)c1cccs1 | 97.5% (active)
Cc1cccc(-n2nc3c(c2NC(=O)c2cc4ccccc4o2)CS(=O)(=O)C3)c1 | -6.86%
Cc1c(/C=N\NC(=O)c2cc3ccccc3o2)c2ccccc2n1C | 33.2%
O=C(OCc1ccccc1F)c1ccc2c(c1)OCCO2 | 104% (active)

SMILES | inhibition
N#CC1=C(N)N(c2ccccc2)C2=C(C(=O)CCC2)C1c1ccccc1 (stereo unspecified) | 20.9%
O=C(Nc1ccc(Cl)cc1)c1cccc(OC(=S)N2CCOCC2)c1 | 18%
CCOC12CC(C)(C)CC(C)(CC3=C1C(=O)CC(C)(C)C3)C2 (stereo unspecified) | -2.06%
O=C(OCc1ccc(Br)cc1)c1cccc(-c2nnc(-c3ccccc3)o2)c1 | 31.1%
O=C(O)c1cc(S(=O)(=O)NC2CCCc3ccccc32)ccc1O (stereo unspecified) | 16.7%
COc1ccc(C(=O)Nc2ccccc2C(=O)N/N=C/c2ccc(O)c(OC)c2)cc1 | -21.6%
CN(C)c1ccc(NC(=O)CN2C3CCCC2CC(NC(=O)c2ccccc2)C3)cc1 (stereo unspecified) | 27.2%
Cc1ccc(N/N=C2\COC(C)(C)CC2=O)cc1 | 101% (active)
O=C(NCc1ccccn1)C1CCN(S(=O)(=O)c2ccc(Br)cc2)CC1 | -33.7%
COC(=O)c1cc(NC(=O)C2C3C=CC(C3)C2C(=O)O)cc(C(=O)OC)c1 (stereo unspecified) | -19%
Cc1ccc(C2Nc3cccc4cccc(c34)N2)cc1 | -10.1%
Cc1nc2ccccc2c(=O)n1-c1ccc(Cl)cc1Cl | -14.3%
CCc1ccccc1NC(=O)c1ccc2c(c1)CCN2S(C)(=O)=O | 21.4%
COc1ccccc1C(=O)N/C(=C/c1ccc2c(c1)OCO2)C(=O)Nc1cccc(C(=O)O)c1 | -9.43%
CCc1ccc(NC2Nc3cc(C)nn3S2)cc1 (stereo unspecified) | 52% (active)
Cc1cccc(NC(=O)Nc2ccc3c(c2)OCO3)n1 | 76.3% (active)
CCC1S/C(=N/N=C/c2ccco2)NC1=O (stereo unspecified) | 22%
CS(=O)(=O)N1CCc2nc(-c3ccccc3)sc2C1 | 99.9% (active)
Clc1cccc(-c2nc3nc4ccccc4nc3n2Cc2ccco2)c1 | 75.4% (active)
C=CCc1c(C)nc2cc(-c3ccccc3)[nH]n2c1=O | 45.5% (active)
COc1cc(CN2CCCN(C)CC2)c([N+](=O)[O-])cc1OC | -4.36%
COc1cc(N2CCCC2)c(OC)cc1/C=C(/C#N)c1cccc(Br)c1 | -23.2%
COc1ccc(C(=O)NC2CC2)cc1OC1CCN(Cc2cnn(C)c2)CC1 | 14.2%
O=[N+]([O-])C(=c1ccc2c(c1)N1C3=C(CCCC3)CC3CCCCC31N=2)[N+](=O)[O-] (stereo unspecified) | 27.4%

SMILES | inhibition
O=C(NCc1ccccc1)C(c1ccccc1)N(C(=O)c1csnn1)c1ccc(F)cc1 (stereo unspecified) | -3.73%
CCCNC(=O)N1CCC(c2ccc3c(c2)OCO3)CC1 | -2.98%
Cc1ccc(O)c(CNc2nc3ccccc3n2C)c1 | 75.2% (active)
CCC1Sc2ccc(S(=O)(=O)CCC(=O)NCc3cccs3)cc2NC1=O (stereo unspecified) | -5.71%
O=C(O)c1ccccc1C(=O)Nc1ccccc1[N+](=O)[O-] | 0.458%
Cc1ccc(Cc2cnc(NC(=O)/C(C#N)=C/c3ccc(-c4cccc([N+](=O)[O-])c4)o3)s2)cc1 | 19.7%
C=CCn1c(SCC(=O)NC)nnc1C12CC3CC(CC(C3)C1)C2 | 13.7%
CC(=O)c1ccc(OCCN2CCOCC2)cc1 | 32.1%
Cc1cccn2c(=O)c3cc(C(=O)NCC4CCCO4)c(=N)n(Cc4ccc(F)cc4)c3nc12 (stereo unspecified) | -2.34%
COc1ccc2oc(=N)c(C(=O)Nc3ccc(Br)cc3)cc2c1 | 14.3%
COc1ccc(C2Nc3ccccc3C(=O)N2c2ccc(F)cc2)cc1Cn1nnc2ccccc21 (stereo unspecified) | -5.43%
O=C(O)c1ccc(N/N=C/c2ccc3ncccc3c2)cc1 | 45.9% (active)
CCCC(=O)Nc1c(O)c2ccccc2[nH]c1=O | 25.5%
[2H]C(CCOS(N)(=O)=O)c1ccccc1 (stereo unspecified) | -5.48%
CN1CCN(C(=O)c2cnn(-c3ccccc3)c2NC(=O)c2ccc([N+](=O)[O-])cc2)CC1 | -12.4%
CCC(=O)Nc1ccc(-c2ccc(N3CCCCC3)nn2)cc1 | 63.9% (active)
COc1cccc(-c2nc(S(=O)(=O)c3ccccc3)c(N3CCOCC3)o2)c1 | 20.2%
Cc1ccc2nc(N3C(=O)C(O)=C(C(=O)c4ccco4)C3c3cccc(O)c3)sc2c1 (stereo unspecified) | 71.4% (active)
Cc1ccc(N2NC(=O)/C(=C/C=C/c3ccco3)C2=O)cc1C | 20.9%
Cc1cc(C)c2nc(N(CCN(C)C)C(=O)/C=C/c3cccs3)sc2c1 | 2.24%
C=Cc1ccc(C(=O)N2CCCC(CCC(=O)N3CCN(c4ccccn4)CC3)C2)cc1 (stereo unspecified) | 4.52%
COc1cc(/C=N/N2CCN(c3ccccc3)CC2)ccc1OC(C)=O | 23.8%
COc1cccc(-c2cc(C(=O)N3CCN(c4ccccc4OC)CC3)no2)c1 | -4.9%
COC(=O)c1ccc(/C=N/NC(=O)C(=O)N2CCCCCC2)cc1 | -5.76%

SMILES | inhibition
Cc1ccc2c(CC(=O)NCc3cccs3)coc2c1 | 77.5% (active)
Cc1ccc(C(=O)/C=C/Nc2ccc(S(=O)(=O)Nc3onc(C)c3C)cc2)cc1 | 67.9% (active)
CC1CCN(S(=O)(=O)c2ccc3[nH]c(=O)ccc3c2)CC1 | -6.16%
O=C(Nc1cccnc1)c1cccc(S(=O)(=O)N2CCCC2)c1 | 23.2%
Cc1cccc(-c2noc(CCC(=O)NC3CCCC3)n2)c1 | 24.9%
O=C(CCc1ccccc1)Nc1ccnn1C1CCN(Cc2ccc(OCCO)cc2)CC1 | 27.8%
CCc1ccc(/C=C2\SC(N3CCOCC3)=NC2=O)cc1 | 42.9%
CCOc1ccc(OCc2ccc(C(=O)Nc3cccc(C)n3)o2)cc1 | 42% (active)
COc1ccc(/C=C(\C#N)c2c[nH]c3ccccc23)cc1 | 68% (active)
CCC(C)Sc1nnc(-c2c[nH]c3ccccc23)n1CCOC (stereo unspecified) | 11.2%
C/C(CC(=O)Nc1cccc(F)c1)=N\NC(=O)C(=O)NC1CCCCC1 | -4.86%
COc1cccc(NC(=O)N2C3CCCC2CC(NC(C)=O)C3)c1 (stereo unspecified) | -2.41%
CCN(CC)S(=O)(=O)c1ccc(NC(=O)c2cccnc2Cl)c(NC(=O)c2cccnc2Cl)c1 | -4.86%
COc1ccc(-n2nnnc2SCC(=O)Nc2ccccc2)cc1 | -15.5%
CCCOc1ccc(N/C=C/C(=O)C(C)(C)C)cc1 | 49% (active)
O=C1OCCN1C(=O)[C@H]1[C@H](c2ccc(Cl)cc2)C(c2cccc(Cl)c2)=NN1c1ccc(Br)cc1 | inactive
NC(=O)Cc1ccc2c(c1)[nH]c1ccccc12 | 11.9%
CCc1ccc(N(CC(=O)NCc2cccnc2)S(=O)(=O)c2ccccc2)cc1 | 9.02%
Cc1ccnc(NC(=O)c2ccoc2C)c1 | 62.3% (active)
CCN(CC)CCCNC(=O)c1c(O)c2cc(F)cc3c2n(c1=O)C(C)CC3 (stereo unspecified) | 2.56%
COc1ccccc1-c1nc(SC)n[nH]1 | 50.6%
COC(=O)C1(CCSC)NC(c2ccc(OC)cc2OC)C2C(=O)N(c3cccc(C(C)=O)c3)C(=O)C21 (stereo unspecified) | -5.19%
CNC(=O)n1ccc(C(=O)N2CCCCC2)n1 | -5.37%
Cn1c2ccccc2c(=O)c2c(=O)n(Cc3ccco3)c(COc3ccccc3)nc21 | 8.54%
